Measurements as given in PubChem BioAssay (EPA / NIEHS).
“And” between values parts separate entries of the source, which are not always exact repeats. Equal values may be shown once. Some structures have more than one record in an assay (separate samples or runs), and their calls can disagree. The source made the active and inactive calls. Rule for the calls: active = hit-call score of the fitted dose curve at least 0.9, where 1 is the maximum; inactive = score below 0.9.

Legend:
[1] = APR_HepG2_MitoticArrest_72hr: Apredica 72-hour HepG2 Assay for Mitotic Arrest (AID 2282918); conditions: high-content imaging, actives raise or lower the signal
Method in brief: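 HepG2 cells were exposed for 72 hr to compound at 0.39–200 uM (10 concentrations, duplicate) in 0.5% v/v DMSO, fixed in 3.7% formaldehyde, immunostained for phospho-histone H3 with Hoechst 33342 and imaged by high-content fluorescence; bidirectional fits versus DMSO.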

[2] = APR_HepG2_StressKinase_72hr: Apredica 72-hour HepG2 Assay for Stress Kinase (AID 2282921); conditions: HepG2 stress kinase (phospho-c-Jun) imaging, actives raise or lower the signal
Method in brief: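 After a 72 h compound treatment spanning 0.39 to 200 uM, formaldehyde-fixed cells are labelled for phosphorylated c-Jun and nuclei, imaged by automated fluorescence microscopy, and activity is fitted in both directions relative to DMSO controls.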

[3] = APR_HepG2_StressKinase_24hr: Apredica 24-hour HepG2 Assay for Stress Kinase (AID 2282922); conditions: HepG2 stress kinase (phospho-c-Jun) imaging, actives raise or lower the signal
Method in brief: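 After 24 hr compound treatment (up to 200 uM, final DMSO 0.5% v/v), HepG2 cells are fixed and multiplex-labeled; phospho-c-Jun intensity is captured by high-content fluorescence imaging and analyzed relative to DMSO.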

[4] = APR_HepG2_NuclearSize_72hr: Apredica 72-hour HepG2 Assay for Nuclear Size (AID 2282925); conditions: high-content imaging, actives raise or lower the signal
Method in brief: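 Compounds (0.39–200 uM, final DMSO 0.5%) were applied to HepG2 for 72 hr. Cells were then formaldehyde-fixed, permeabilized and labelled with Hoechst 33342. Nuclear diameter was quantified from six images per well.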

[5] = ATG_CRE_CIS: Attagene CIS-FACTORIAL HepG2 Assay for human cAMP Responsive Element (CRE) binding protein 3 (AID 2282926); conditions: HepG2 CRE cis-reporter, Attagene multiplexed mRNA; actives raise or lower the signal
Method in brief: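 Capillary electrophoresis of 6-FAM-labelled, HpaI-digested PCR products quantified reporter transcripts. These came from HepG2 transiently transfected with cis-element reporters and exposed to test chemicals for 24 hours, with DMSO defining baseline activity.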

[6] = target: CCAAT/enhancer-binding protein beta (Homo sapiens) (UniProt P17676); experiment: ATG_C_EBP_CIS: Attagene CIS-FACTORIAL HepG2 Assay for human CCAAT/Enhancer Binding Protein (C/EBP) beta (AID 2282927); conditions: HepG2 Attagene cis-factorial transcription factor reporter; actives raise or lower the signal
Sequence of CCAAT/enhancer-binding protein beta (Homo sapiens) (P17676 whole entry, looked up): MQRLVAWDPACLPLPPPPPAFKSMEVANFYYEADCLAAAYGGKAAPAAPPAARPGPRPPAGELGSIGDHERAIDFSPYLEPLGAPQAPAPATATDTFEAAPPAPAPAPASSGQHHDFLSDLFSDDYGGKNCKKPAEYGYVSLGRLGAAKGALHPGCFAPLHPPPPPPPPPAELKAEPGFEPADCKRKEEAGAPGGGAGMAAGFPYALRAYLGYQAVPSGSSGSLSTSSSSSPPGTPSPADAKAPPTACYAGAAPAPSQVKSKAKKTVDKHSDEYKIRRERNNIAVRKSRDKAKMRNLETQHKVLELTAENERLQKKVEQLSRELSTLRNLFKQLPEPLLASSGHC
Method in brief: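 Following a 24 h incubation with test chemical, transfected HepG2 cells yielded RNA whose reporter transcripts were quantified by RT-PCR and fluorescent capillary electrophoresis, with DMSO serving as baseline for bidirectional fitting.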

[7] = ATG_CMV_CIS: Attagene CIS-FACTORIAL HepG2 Assay for human CMV (Internal Marker) (AID 2282928); conditions: HepG2 CMV promoter reporter, transcription factor profiling; actives raise or lower the signal;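 note: endpoint acts as a background internal control marker rather than a target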
Method in brief: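 24 h chemical treatment, HepG2 with transient multi-reporter transfection; RNA → oligo(dT) RT → PCR → 6-FAM extension → HpaI digest → CE fluorescence. Bidirectional fit, DMSO negative control.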

[8] = ATG_DR4_LXR_CIS: Attagene CIS-FACTORIAL HepG2 Assay for human Liver X Receptor (LXR), DR4 submotif (AID 2282929); conditions: HepG2 Attagene DR4 cis-reporter, mRNA transcription; actives raise or lower the signal
Method in brief: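 Transiently transfected HepG2 liver cells; cis-regulated reporters; 24 h dosing. RT-PCR plus CE read-out of reporter mRNA. DMSO baseline, bidirectional curve fitting.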

[9] = target: Aryl hydrocarbon receptor (Homo sapiens) (UniProt P35869); experiment: ATG_Ahr_CIS: Attagene CIS-FACTORIAL HepG2 Assay for human Aryl Hydrocarbon Receptor (Ahr) (AID 2282930); conditions: HepG2 AhR cis-factorial reporter transcription; actives raise or lower the signal
Sequence of Aryl hydrocarbon receptor (Homo sapiens) (P35869 whole entry, looked up): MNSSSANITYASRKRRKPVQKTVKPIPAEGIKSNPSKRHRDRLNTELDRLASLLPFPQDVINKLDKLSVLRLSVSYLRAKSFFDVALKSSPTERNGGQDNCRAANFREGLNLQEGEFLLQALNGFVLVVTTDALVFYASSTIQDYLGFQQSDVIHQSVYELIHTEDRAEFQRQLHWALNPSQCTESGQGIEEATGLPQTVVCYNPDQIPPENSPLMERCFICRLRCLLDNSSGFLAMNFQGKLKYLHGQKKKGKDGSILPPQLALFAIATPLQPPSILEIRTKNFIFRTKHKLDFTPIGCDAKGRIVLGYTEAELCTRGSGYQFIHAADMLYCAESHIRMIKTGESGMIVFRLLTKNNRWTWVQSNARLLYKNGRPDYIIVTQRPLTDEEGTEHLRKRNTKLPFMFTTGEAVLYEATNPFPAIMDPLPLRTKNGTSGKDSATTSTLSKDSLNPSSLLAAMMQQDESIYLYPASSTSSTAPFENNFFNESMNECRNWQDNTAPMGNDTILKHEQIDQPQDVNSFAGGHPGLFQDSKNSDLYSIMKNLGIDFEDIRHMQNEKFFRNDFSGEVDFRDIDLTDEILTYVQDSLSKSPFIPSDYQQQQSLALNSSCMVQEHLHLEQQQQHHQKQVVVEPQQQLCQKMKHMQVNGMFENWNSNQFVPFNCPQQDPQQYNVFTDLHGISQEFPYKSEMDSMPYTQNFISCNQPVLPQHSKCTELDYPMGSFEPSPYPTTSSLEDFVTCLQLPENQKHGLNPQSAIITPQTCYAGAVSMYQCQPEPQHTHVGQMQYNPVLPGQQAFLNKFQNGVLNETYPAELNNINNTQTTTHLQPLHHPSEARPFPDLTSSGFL
Method in brief: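 Values derive from bidirectional fitting against DMSO negative control. Underlying signal: cis-element reporter mRNA in transiently transfected HepG2, harvested 24 h post-dose and measured by RT-PCR plus capillary electrophoresis.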

[10] = ATG_AP_1_CIS: Attagene CIS-FACTORIAL HepG2 Assay for human Activator Protein 1 (AP-1) (AID 2282931); conditions: HepG2 Attagene cis-factorial AP-1 reporter mRNA; actives raise or lower the signal
Method in brief: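 We transfected HepG2 cells transiently with a set of cis-regulated reporter transcription units, dosed them for 24 h, and quantified reporter mRNA via RT-PCR and capillary electrophoresis, scoring gain or loss of signal relative to DMSO.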

[11] = ATG_AP_2_CIS: Attagene CIS-FACTORIAL HepG2 Assay for human Activator Protein 2 (AP-2) (AID 2282932); conditions: HepG2 AP-2 cis-reporter, Attagene transcription factor profiling; actives raise or lower the signal
Method in brief: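 Cells (HepG2) transfected with promoter-driven reporter constructs, treated 24 h. Total RNA reverse-transcribed, reporter cDNA PCR-amplified, FAM-labelled by primer extension, digested, resolved by capillary electrophoresis. Activity fitted both directions versus DMSO.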

[12] = ATG_BRE_CIS: Attagene CIS-FACTORIAL HepG2 Assay for human Bone Morphogenetic Protein (BMP) Response Element (BRE) (AID 2282933); conditions: HepG2 BMP response element reporter, Attagene transcription factor profiling; actives raise or lower the signal
Method in brief: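 Multiplexed cis-reporter assay, HepG2, 24 h exposure. mRNA from reporter units quantified via RT-PCR/CE; DMSO baseline; bidirectional curve fit.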

[13] = target: Transcription factor E2F1 (Homo sapiens) (UniProt Q01094); experiment: ATG_E2F_CIS: Attagene CIS-FACTORIAL HepG2 Assay for human E2F Transcription Factor 1 (AID 2282935); conditions: HepG2 Attagene cis-reporter, E2F reporter RNA transcripts; actives raise or lower the signal
Sequence of Transcription factor E2F1 (Homo sapiens) (Q01094 whole entry, looked up): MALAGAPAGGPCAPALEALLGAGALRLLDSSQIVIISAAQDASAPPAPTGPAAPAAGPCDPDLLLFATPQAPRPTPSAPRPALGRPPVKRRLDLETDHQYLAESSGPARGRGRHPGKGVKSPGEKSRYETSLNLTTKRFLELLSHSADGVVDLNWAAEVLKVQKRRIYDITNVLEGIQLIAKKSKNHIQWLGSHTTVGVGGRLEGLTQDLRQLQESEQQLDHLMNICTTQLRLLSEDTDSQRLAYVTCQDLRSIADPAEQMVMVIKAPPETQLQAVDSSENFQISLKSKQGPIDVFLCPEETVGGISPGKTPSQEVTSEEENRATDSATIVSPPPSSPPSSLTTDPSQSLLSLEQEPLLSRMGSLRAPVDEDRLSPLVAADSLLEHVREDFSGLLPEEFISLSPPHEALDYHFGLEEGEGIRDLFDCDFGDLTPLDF
Method in brief: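 First, HepG2 cells were transfected with reporter transcription units. Next, they were dosed for 24 h. Then RNA was isolated, converted to cDNA, PCR-amplified, FAM-labeled, HpaI-digested and analyzed by capillary electrophoresis.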

[14] = ATG_E_Box_CIS: Attagene CIS-FACTORIAL HepG2 Assay for human Enhancer Box (E-box) (AID 2282936); conditions: HepG2 E-box cis-reporter transcription, actives raise or lower the signal
Method in brief: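 Endogenous transcription factor activity was sensed in human HepG2 liver cells through transfected cis-promoter reporter units. After 24 h of dosing, total RNA was reverse-transcribed and reporter cDNA resolved by capillary electrophoresis.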

[15] = ATG_M_61_CIS: Attagene CIS-FACTORIAL HepG2 Assay for M61 Transcription Factor (Internal Marker) (AID 2282937); conditions: HepG2 Attagene CIS-FACTORIAL M61 internal marker reporter; actives raise or lower the signal
Method in brief: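 Multiplexed reporter mRNA assay, HepG2 human hepatoma cells, 24 h treatment. Signal: FAM-labelled, HpaI-digested RT-PCR fragments by CE. Fit: bidirectional, baseline DMSO.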

[16] = ATG_EGR_CIS: Attagene CIS-FACTORIAL HepG2 Assay for human Early Growth Response 1 (EGR1) (AID 2282938); conditions: HepG2 Attagene CIS-FACTORIAL EGR reporter mRNA; actives raise or lower the signal
Method in brief: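 Multiplexed cis-reporter system in human hepatoma HepG2 cells, transiently transfected. Cells are dosed for 24 h; reporter transcripts are amplified, fluorescently tagged and sized by capillary electrophoresis, with DMSO as negative control.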

[17] = ATG_M_19_CIS: Attagene CIS-FACTORIAL HepG2 Assay for M19 Transcription Factor (Internal Marker) (AID 2282939); conditions: HepG2 Attagene CIS-FACTORIAL M19 internal marker reporter; actives raise or lower the signal
Method in brief: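 Signals come from fluorescence of labelled reporter-specific PCR fragments resolved by capillary electrophoresis, following 24 h treatment of HepG2 cells transfected with cis-promoter reporter units; activity was fitted in both directions relative to DMSO.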

[18] = ATG_ERE_CIS: Attagene CIS-FACTORIAL HepG2 Assay for Estrogen Response Element (ERE) (AID 2282940); conditions: HepG2 ERE cis-reporter, Attagene RNA transcript; actives raise or lower the signal
Method in brief: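 Fluorescence of capillary-separated, FAM-labelled reporter cDNA fragments indicates reporter mRNA levels in HepG2 cells exposed to chemicals for 24 h. Transient transfection with cis-regulated units; data fitted in both directions against DMSO.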

[19] = APR_HepG2_p53Act_72hr: Apredica 72-hour HepG2 Assay for p53 Activation (AID 2282923); conditions: high-content imaging, actives raise or lower the signal;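 note: average cellular p53 protein immunofluorescence intensity in HepG2 cells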
Method in brief: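 Imaging-based endpoint: after 72 hr compound exposure (up to 200 uM, 0.5% DMSO), fixed and permeabilized monolayers were labelled with anti-p53 antibody and imaged; signal change in either direction was fitted relative to DMSO controls.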

[20] = target: Retinoic acid receptor alpha (Homo sapiens) (UniProt P10276); experiment: ATG_DR5_RAR_CIS: Attagene CIS-FACTORIAL HepG2 Assay for human Retinoic Acid Receptor Alpha (RARE), DR5 submotif (AID 2282934); conditions: HepG2 Attagene cis-factorial RARE DR5 reporter, mRNA; actives raise or lower the signal
Sequence of Retinoic acid receptor alpha (Homo sapiens) (P10276 whole entry, looked up): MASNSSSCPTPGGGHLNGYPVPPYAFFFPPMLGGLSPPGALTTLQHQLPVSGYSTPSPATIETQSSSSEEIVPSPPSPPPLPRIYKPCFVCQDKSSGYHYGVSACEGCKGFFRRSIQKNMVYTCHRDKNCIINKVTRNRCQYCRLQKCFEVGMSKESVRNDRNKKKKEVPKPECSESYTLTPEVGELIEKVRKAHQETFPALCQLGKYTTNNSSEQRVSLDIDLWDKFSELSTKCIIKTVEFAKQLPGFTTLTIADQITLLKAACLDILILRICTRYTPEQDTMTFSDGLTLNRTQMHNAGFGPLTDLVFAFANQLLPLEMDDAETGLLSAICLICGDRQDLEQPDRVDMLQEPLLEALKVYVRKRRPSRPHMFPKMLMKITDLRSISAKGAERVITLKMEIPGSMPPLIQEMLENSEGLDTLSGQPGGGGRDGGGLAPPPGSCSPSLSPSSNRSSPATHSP
Method in brief: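 Endpoint fitted in both directions relative to DMSO as negative control. It reflects DR5 cis-element reporter mRNA induction in transiently transfected HepG2 cells, measured 24 h after dosing through RT-PCR and fluorescent capillary electrophoresis.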

Measured: AC50

CN(C)C(=S)S
active: [1] 0.125 µM | [2] 1.16 µM | [7] 26.2 µM | [8] 25.5 µM | [10] 25.9 µM
not listed: [18] | [19] | [20]
inactive: all other assays above

O=c1oc2ccccc2c(O)c1C(CC(O)c1ccc(-c2ccc(Br)cc2)cc1)c1ccccc1 (configuration not stated)
inactive: [5] | [6] | [7] | [9] | [12] | [13] | [14] | [15] | [17] | [18]
active: [5] 39 µM | [8] 37.6 µM and 30.8 µM | [10] 7.97 µM and 57.9 µM | [11] 54.8 µM and 48.2 µM | [13] 40.6 µM | [14] 54.6 µM | [16] 41.1 µM and 17.8 µM

Oc1c(Cl)cc(Cl)cc1Cl
active: [1] 50 µM | [9] 62.3 µM
not listed: [4] | [5] | [10] | [18] | [20]
inactive: all other assays above

CC1CC(=O)O1 (configuration not stated)
not listed: [1] | [2] | [3] | [4] | [18] | [19]
inactive: all other assays above

Cc1cc(Cl)ccc1OCCCC(=O)O
not listed: [1] | [2] | [3] | [4] | [18] | [19]
inactive: all other assays above

CCCCOC(C)=O
not listed: [1] | [2] | [3] | [4] | [18] | [19]
inactive: all other assays above

CCCCCCCCBr
not listed: [1] | [2] | [3] | [4] | [18] | [19]
inactive: all other assays above

CCCCCCCCCCCCOS(=O)(=O)O
active: [8] 49.3 µM
inactive: [5] | [6] | [7] | [8] | [10] | [11] | [12] | [13] | [14] | [15] | [16] | [17]

C=C(C)C(=O)OCCCCOC(=O)C(=C)C
not listed: [1] | [2] | [3] | [4] | [18] | [19]
inactive: all other assays above
